The results in this text go back to PubChem BioAssay (NCI).

Several values for one entry are separate records, joined by “and”; a condition that tells them apart may be missing. Equal entries are not always repeated. The panel holds about 79,000 compounds, 15% with a hit somewhere; the sample as a whole holds those more often. The source holds several records for some structures; these can differ, active in one and inactive in another. Activity calls are given as the source filed them. Rule as the data show it: active = growth inhibition above about 70%; inactive = the rest.

The nature of test [1]: NCI Yeast Anticancer Drug Screen. Data for the rad50 strain (AID 155).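 Also: 0% = growth of vehicle-only cultures of the same strain.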 To be noted: S. cerevisiae rad50 strain growth inhibition, stronger effect = higher value. In a few lines:
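Inhibition values express reduced yeast growth in compound-treated cultures relative to vehicle-treated controls.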

Test [2] in a line: NCI Yeast Anticancer Drug Screen. Data for the mec2-1 strain (AID 157). The following applies: S. cerevisiae mec2-1 strain, stronger effect = higher value. The essentials:
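Mutant yeast (mec2-1) grown with compound; growth inhibition relative to vehicle control reported.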

Test [3] is described as follows: NCI Yeast Anticancer Drug Screen. Data for the sgs1 mgt1 strain (AID 161).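 Also: 0% = growth of cultures given vehicle only.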 The following applies: S. cerevisiae sgs1 mgt1 strain, stronger effect = higher value. In a few lines: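 Growth of a repair-deficient yeast mutant was monitored after compound treatment and expressed as inhibition relative to vehicle-treated cultures.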
The nature of test [4]: NCI Yeast Anticancer Drug Screen. Data for the cln2 rad14 strain (AID 165).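 Also: 0% = growth equal to vehicle treated cultures.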 To be noted: S. cerevisiae cln2 rad14 strain, stronger effect = higher value. In a few lines: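 Readout is yeast growth inhibition versus vehicle-treated controls, using a strain with cln2 and rad14 alterations exposed to compound.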
The nature of test [5]: NCI Yeast Anticancer Drug Screen. Data for the bub3 strain (AID 167). The following applies: S. cerevisiae bub3 mutant strain, stronger effect = higher value. In a few lines: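 Steps: expose the mutant yeast strain to compound; grow alongside vehicle-treated cultures; measure growth; express inhibition against the vehicle cultures.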
The nature of test [6]: NCI Yeast Anticancer Drug Screen. Data for the mlh1 rad18 strain (AID 175). The following applies: S. cerevisiae mlh1 rad18 strain growth inhibition, stronger effect = higher value. The essentials:
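Genetically defined yeast (DNA repair-deficient) exposed to compounds; growth inhibition determined relative to vehicle.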

Where [7] appears, read: at 5.0 µM (retest, dose inferred, filed as 0.5).
Where [8] appears, read: at 50.0 µM (retest, dose inferred, filed as 5.0).

In the case of `Cc1cc(C)[nH]c(=O)n1`, the growth inhibition is -2% (inactive) in test [1] (setting [7]); 16% (inactive) in test [1] (setting [8]); -22.4% (inactive) and 84.2% (active) in test [1] (at 50.0 µM); -1% (inactive) in test [2] (setting [7]); 11% (inactive) in test [2] (setting [8]); -16.4% (inactive) and 2.9% (inactive) in test [2] (at 50.0 µM). In addition, the growth inhibition in test [3] (setting [7]) was 2% (inactive); in test [3] (setting [8]), 7% (inactive); in test [3] (at 50.0 µM), -9.15% (inactive) and 22.4% (inactive); in test [4] (setting [7]) it was 6% (inactive); in test [4] (setting [8]), 13% (inactive); in test [4] (at 50.0 µM), -18.1% (inactive) and 22.9% (inactive). Moreover, the growth inhibition in test [5] (setting [7]) was -4% (inactive); in test [5] (setting [8]) it was -2% (inactive); in test [5] (at 50.0 µM), -2.25% (inactive) and 14.7% (inactive); in test [6] (setting [7]), -2% (inactive); in test [6] (setting [8]), 7% (inactive); in test [6] (at 50.0 µM), -14.6% (inactive) and 45.2% (inactive).
For the molecule `COC(=O)[C@]1(C)CCC[C@]2(C)c3cc(C(C)=O)c(C(C)C)cc3CC[C@@H]12`, the growth inhibition is -1% (inactive) in test [1] (setting [7]); -11% (inactive) in test [1] (setting [8]); 92.5% (active) and -4.55% (inactive) in test [1] (at 50.0 µM); 7% (inactive) in test [2] (setting [7]); 10% (inactive) in test [2] (setting [8]); 95.5% (active) and -11.9% (inactive) in test [2] (at 50.0 µM). Moreover, the growth inhibition was -4% (inactive) in test [3] (setting [7]); -27% (inactive) in test [3] (setting [8]); 93.5% (active) and -5.45% (inactive) in test [3] (at 50.0 µM); -1% (inactive) in test [4] (setting [7]); -2% (inactive) in test [4] (setting [8]); 99.5% (active) and -40.8% (inactive) in test [4] (at 50.0 µM). In addition, the growth inhibition in test [5] (setting [7]) was 1% (inactive); in test [5] (setting [8]), 0% (inactive); in test [5] (at 50.0 µM) it was 98.5% (active) and -5.05% (inactive); in test [6] (setting [7]) it was -2% (inactive); in test [6] (setting [8]) it was 8% (inactive); in test [6] (at 50.0 µM), 97% (active) and -12.2% (inactive).
In the case of `CNC(=O)N(C)CN(C)C(=O)NC`, the growth inhibition in test [1] (setting [7]) is 0% (inactive); in test [1] (setting [8]), 9% (inactive); in test [1] (at 50.0 µM), 17.1% (inactive) and 17.2% (inactive); in test [2] (setting [7]), -1% (inactive); in test [2] (setting [8]) it was 2% (inactive); in test [2] (at 50.0 µM), -11.9% (inactive) and 17.7% (inactive). Further, the growth inhibition was -3% (inactive) in test [3] (setting [7]); 7% (inactive) in test [3] (setting [8]); 4% (inactive) and 19.8% (inactive) in test [3] (at 50.0 µM); -4% (inactive) in test [4] (setting [7]); -9% (inactive) in test [4] (setting [8]); 26.8% (inactive) and 18.6% (inactive) in test [4] (at 50.0 µM). For the same molecule, the growth inhibition in test [5] (setting [7]) was -5% (inactive); in test [5] (setting [8]) it was -8% (inactive); in test [5] (at 50.0 µM), 2.8% (inactive) and -19.9% (inactive); in test [6] (setting [7]) it was -5% (inactive); in test [6] (setting [8]), 7% (inactive); in test [6] (at 50.0 µM) it was 3.75% (inactive) and 40.1% (inactive).
For the molecule `O=C1NC(=O)c2cc([N+](=O)[O-])ccc21`, the growth inhibition was -9% (inactive) in test [1] (setting [7]); 12% (inactive) in test [1] (setting [8]); 6.65% (inactive) and 0.9% (inactive) in test [1] (at 50.0 µM); 0% (inactive) in test [2] (setting [7]); 4% (inactive) in test [2] (setting [8]); -21.9% (inactive) and 3.5% (inactive) in test [2] (at 50.0 µM). The growth inhibition was -2% (inactive) in test [3] (setting [7]); 8% (inactive) in test [3] (setting [8]); 5.35% (inactive) and 17% (inactive) in test [3] (at 50.0 µM); -5% (inactive) in test [4] (setting [7]); -5% (inactive) in test [4] (setting [8]); -1.95% (inactive) and 55% (inactive) in test [4] (at 50.0 µM). Moreover, the growth inhibition in test [5] (setting [7]) is 0% (inactive); in test [5] (setting [8]), 13% (inactive); in test [5] (at 50.0 µM), -0.35% (inactive) and 34.4% (inactive); in test [6] (setting [7]) it was -4% (inactive); in test [6] (setting [8]), 12% (inactive); in test [6] (at 50.0 µM), 11.3% (inactive) and -14.6% (inactive).
As to `O=C1c2cccc(NCCCNCCO)c2C(=O)c2cccc(NCCCNCCO)c21`, the growth inhibition was 33% (inactive) in test [1] (setting [7]); 47% (inactive) in test [1] (setting [8]); 43.2% (inactive) and 9.05% (inactive) in test [1] (at 50.0 µM); -8% (inactive) in test [2] (setting [7]); 2% (inactive) in test [2] (setting [8]); 23.6% (inactive) and 5.3% (inactive) in test [2] (at 50.0 µM). The growth inhibition in test [3] (setting [7]) was 26% (inactive); in test [3] (setting [8]) it was 39% (inactive); in test [3] (at 50.0 µM) it was 12.7% (inactive) and 88.5% (active); in test [4] (setting [7]), 30% (inactive); in test [4] (setting [8]), 39% (inactive); in test [4] (at 50.0 µM) it was 9% (inactive) and 48.1% (inactive). For the same molecule, the growth inhibition in test [5] (setting [7]) is 13% (inactive); in test [5] (setting [8]), 39% (inactive); in test [5] (at 50.0 µM) it was -8.35% (inactive) and 63.1% (inactive); in test [6] (setting [7]), 15% (inactive); in test [6] (setting [8]), 42% (inactive); in test [6] (at 50.0 µM), 81.5% (active) and 83.4% (active).
For `O=C(Nc1cc(-c2ccccc2)[nH]n1)c1ccccc1F`, the growth inhibition was 41% (inactive) in test [1] (setting [7]); 59% (inactive) in test [1] (setting [8]); 88.1% (active) in test [1] (at 50.0 µM); 35% (inactive) in test [2] (setting [7]); 69% (inactive) in test [2] (setting [8]); 86% (active) in test [2] (at 50.0 µM). For the same molecule, the growth inhibition in test [3] (setting [7]) is 39% (inactive); in test [3] (setting [8]), 83% (active); in test [3] (at 50.0 µM) it was 92.8% (active); in test [4] (setting [7]) it was 30% (inactive); in test [4] (setting [8]), 54% (inactive); in test [4] (at 50.0 µM), 66.5% (inactive). Besides, the growth inhibition in test [5] (setting [7]) was 42% (inactive); in test [5] (setting [8]), 55% (inactive); in test [5] (at 50.0 µM) it was 89.3% (active); in test [6] (setting [7]) it was 43% (inactive); in test [6] (setting [8]) it was 86% (active); in test [6] (at 50.0 µM), 89.6% (active).
Consider `O=c1c(O)cccc2cc(O)c(O)c(O)c12`, for which the growth inhibition in test [1] (setting [7]) was 9% (inactive) and 29% (inactive); in test [1] (setting [8]) it was 90% (active) and 98% (active); in test [1] (at 50.0 µM), 89.2% (active) and 90.3% (active); in test [2] (setting [7]), -22% (inactive) and 25% (inactive); in test [2] (setting [8]) it was 94% (active) and 98% (active); in test [2] (at 50.0 µM), 91.4% (active) and 91.2% (active). The growth inhibition in test [3] (setting [7]) is -4% (inactive) and 36% (inactive); in test [3] (setting [8]) it was 92% (active) and 98% (active); in test [3] (at 50.0 µM) it was 89.7% (active) and 91.3% (active); in test [4] (setting [7]) it was 12% (inactive) and 6% (inactive); in test [4] (setting [8]), 91% (active) and 97% (active); in test [4] (at 50.0 µM), 85.5% (active) and 87.5% (active). For the same molecule, the growth inhibition in test [5] (setting [7]) was 5% (inactive) and 29% (inactive); in test [5] (setting [8]), 94% (active) and 97% (active); in test [5] (at 50.0 µM), 87% (active) and 90.2% (active); in test [6] (setting [7]), -4% (inactive) and 48% (inactive); in test [6] (setting [8]), 93% (active) and 97% (active); in test [6] (at 50.0 µM), 87.2% (active) and 91.1% (active).
As to `CCOC(=O)c1c(CN2CCNCC2)nc2ccc(Cl)cc2c1-c1ccccc1`, the growth inhibition in test [1] (setting [7]) is 30% (inactive); in test [1] (setting [8]), 30% (inactive); in test [1] (at 50.0 µM) it was 29.4% (inactive); in test [2] (setting [7]) it was 35% (inactive); in test [2] (setting [8]) it was 35% (inactive); in test [2] (at 50.0 µM) it was 14.2% (inactive). The growth inhibition is 26% (inactive) in test [3] (setting [7]); 26% (inactive) in test [3] (setting [8]); 68% (inactive) in test [3] (at 50.0 µM); 23% (inactive) in test [4] (setting [7]); 23% (inactive) in test [4] (setting [8]); 41.1% (inactive) in test [4] (at 50.0 µM). Moreover, the growth inhibition was 29% (inactive) in test [5] (setting [7]); 29% (inactive) in test [5] (setting [8]); 27.6% (inactive) in test [5] (at 50.0 µM); 32% (inactive) in test [6] (setting [7]); 32% (inactive) in test [6] (setting [8]); 39.5% (inactive) in test [6] (at 50.0 µM).
